Bioassay records from PubChem BioAssay.
A selection: hits, their analogues and other compounds. The true share with any hit is near 4.1%.
p-CIP stab down = compounds decreasing mouse p/CIP protein stability; F442A p/CIP-EGFP cells, EGFP fluorescence, 16 h; decrease of EGFP signal, % at 10 µM; 290,000 tested, 0.01% active; AID 1984;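 active = EGFP signal decrease of at least 30% at 10 µM or well 3 SD below plate mean, unless failing retest; inactive = the rest, including hits failing retest or dose response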
Target sequence (Q05BA5 1-1403): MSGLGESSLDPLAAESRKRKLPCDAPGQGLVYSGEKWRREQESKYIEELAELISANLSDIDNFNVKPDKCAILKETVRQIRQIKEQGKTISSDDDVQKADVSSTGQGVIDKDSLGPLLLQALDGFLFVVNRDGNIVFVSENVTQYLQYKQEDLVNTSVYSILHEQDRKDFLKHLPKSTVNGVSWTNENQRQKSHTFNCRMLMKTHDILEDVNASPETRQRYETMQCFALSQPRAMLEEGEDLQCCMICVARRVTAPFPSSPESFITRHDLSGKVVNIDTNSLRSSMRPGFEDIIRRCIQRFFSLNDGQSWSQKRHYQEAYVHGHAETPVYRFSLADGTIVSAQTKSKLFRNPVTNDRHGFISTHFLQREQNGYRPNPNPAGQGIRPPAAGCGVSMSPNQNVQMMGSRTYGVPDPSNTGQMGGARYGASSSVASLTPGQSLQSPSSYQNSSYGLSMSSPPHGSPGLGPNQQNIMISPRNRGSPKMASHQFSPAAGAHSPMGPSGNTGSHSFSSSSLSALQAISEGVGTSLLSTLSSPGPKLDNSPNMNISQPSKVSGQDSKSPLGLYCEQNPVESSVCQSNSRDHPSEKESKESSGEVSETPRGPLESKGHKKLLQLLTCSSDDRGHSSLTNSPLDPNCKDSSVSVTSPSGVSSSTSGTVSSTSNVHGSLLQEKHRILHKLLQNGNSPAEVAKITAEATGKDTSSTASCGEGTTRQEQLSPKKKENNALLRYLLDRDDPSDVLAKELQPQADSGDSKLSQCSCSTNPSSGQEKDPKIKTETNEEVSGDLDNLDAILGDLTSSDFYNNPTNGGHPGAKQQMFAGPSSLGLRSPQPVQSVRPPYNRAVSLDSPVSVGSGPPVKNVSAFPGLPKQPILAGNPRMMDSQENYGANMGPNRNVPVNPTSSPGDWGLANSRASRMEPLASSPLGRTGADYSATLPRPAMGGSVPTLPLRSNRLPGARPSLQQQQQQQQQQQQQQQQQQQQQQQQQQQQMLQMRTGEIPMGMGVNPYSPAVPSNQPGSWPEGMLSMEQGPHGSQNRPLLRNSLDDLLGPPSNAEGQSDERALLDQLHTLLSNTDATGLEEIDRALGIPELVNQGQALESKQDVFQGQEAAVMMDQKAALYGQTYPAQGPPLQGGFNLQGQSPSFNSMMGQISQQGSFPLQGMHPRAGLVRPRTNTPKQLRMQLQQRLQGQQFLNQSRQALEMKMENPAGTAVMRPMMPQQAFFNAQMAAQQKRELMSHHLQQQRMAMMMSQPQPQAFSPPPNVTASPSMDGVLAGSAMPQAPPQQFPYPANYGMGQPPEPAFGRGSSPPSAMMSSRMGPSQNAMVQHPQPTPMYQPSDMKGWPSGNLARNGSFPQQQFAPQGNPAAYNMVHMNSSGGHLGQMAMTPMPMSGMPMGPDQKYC
FAS-TE inh = FAS thioesterase (human) inhibition. P49327. recombinant FAS-TE, OMFH fluorogenic substrate, fluorescence endpoint. inhibition, % at 15 µM. 360,000 tested, 0.67% active;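 active = compounds whose normalised, plate-corrected inhibition of enzyme fluorescence in the single-dose primary screen is 50% or more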
beta cell repl = induces beta-cell replication in MIN6 cells; MIN6 cells proliferation, ATPlite luminescence, 48 h; cells starved in 0.2% serum; 100% = growth in 10% serum; proliferation, % at 10 µM; 330,000 tested, 0.29% active; AID 2380;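 active = compounds whose signal lies at least 3.5 SD above the mean of all wells on their plate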
NR3A LBD binder = modulators (binders) of human NR3A ligand-binding domain. NR3A LBD differential scanning fluorimetry, Tm shift; 0% = protein alone, 100% = glycine-bound protein. Tm shift relative to glycine control, % at 25 µM. 340,000 tested, 2.5% active. AID 1259313;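 active = melting temperature shift of at least 10% of the positive control shift, at one fixed dose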
MPTP block = blocks calcium-induced mitochondrial swelling | isolated mouse mitochondria, Ca2+ swelling absorbance, 30 min | inhibition, % at 10 µM | 360,000 tested, 1.4% active;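 active = inhibition of 50% or more, scaled per plate between neutral and stimulator controls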
MPTP counter = membrane potential counter-screen of mitochondrial pore inhibitors; shares compounds with MPTP block; isolated mitochondria, Rhodamine 123 fluorescence; inhibition, % at 10 µM; 5,000 tested, 78% active; AID 624504; in the data active = inhibition above about 22%
MPTP abs DR = MPTP inhibition, dose response swelling confirmation | shares compounds with MPTP block | isolated mitochondria swelling, absorbance | IC50, µM | 780 tested, 58% active | AID 651561; in the data active = IC50 below about 20 µM
MPTP counter DR = MPTP inhibitor counter-screen activity, dose response. IC50, µM. isolated mitochondria counterscreen, fluorescence read-out. shares compounds with MPTP block. 780 tested, 49% active; in the data active = IC50 below about 80 µM
Numbers stand for hits; . = inactive; / = no result shown.

SMILES | p-CIP stab down | FAS-TE inh | beta cell repl | NR3A LBD binder | MPTP block | MPTP counter | others
CCCCNC(=O)C1CC(c2cccc([N+](=O)[O-])c2)=NO1 (stereo not given) | . | . | . | . | . | /
Cc1ccc(NC(=O)c2cc3cccc([N+](=O)[O-])c3[nH]2)cc1 | . | . | . | 33.4 | 64.2 | 61.2
COc1cc(/C=C2\C(=O)N(c3ccccc3)N=C2C)ccc1Oc1ccc([N+](=O)[O-])cc1[N+](=O)[O-] | . | . | / | . | 88.4 | 61.4
CCNC(=O)OCCC12CC3CC(CC(C3)C1)C2 | . | . | / | . | . | /
O=C(Nc1cccc([N+](=O)[O-])c1)NN1CCCCCC1 | / | . | / | . | 93.7 | 81.7
COc1ccc(-c2cc(C(F)(F)F)n3nc(C(N)=O)cc3n2)cc1 | / | . | / | / | . | /
Cc1ccc(C(=O)N/N=C(/CC(=O)c2cccs2)C(F)(F)F)cc1 | . | . | . | . | 55 | 82
COc1ccccc1OCCn1nc2ccccc2c1OC | / | / | / | / | . | /
Cc1cccc(NC(=O)C2C(c3ccccc3)C2(Cl)Cl)c1 (stereo not given) | . | . | . | . | . | /
O=C(c1ccc2c(=O)n(C3CCCC3)c(=S)[nH]c2c1)N1CCCCCC1 | . | . | . | . | 89 | 79
OCC1OC(c2ccc(O)cc2O)C(O)C1O (stereo not given) | / | . | / | / | . | /
Cc1nn(-c2nc3ccccc3s2)c(N)c1-c1ccccc1 | . | . | . | . | . | /
CCCCN(C=O)c1c(CC)nc2c(OCc3ccc(Cl)cc3)cccn12 | / | . | / | / | . | /
N#Cc1c(NC(=O)Cn2c(=O)oc3ccccc32)oc(-c2ccccc2)c1-c1ccccc1 | . | . | . | 11 | 95 | 44
Cc1ccc(-n2cc(CNCCc3ncc(C)[nH]3)c(-c3ccc(F)cc3)n2)cc1 | . | . | . | . | 91.4 | . | MPTP abs DR=4.2;MPTP counter DR=56.8
Cc1ccc(C)c(NC(=S)NC(NC(=O)/C=C/c2ccccc2)C(Cl)(Cl)Cl)c1 (stereo not given) | . | . | . | 14 | 100 | 65
Cc1ccc(NC(=O)CSc2nn(-c3ccccc3)c(=S)s2)cc1S(=O)(=O)N(C)C | . | . | . | . | 98 | 76
CCc1ccc(/C=C/C(=O)c2ccc(N3CCOCC3)cc2)cc1 | . | . | . | . | 68.5 | . | MPTP abs DR=.;MPTP counter DR=18.9
CC1CCN(S(=O)(=O)c2ccc3c(c2)N(CC(=O)NCCCOC(C)C)C(=O)CO3)CC1 | . | . | . | . | . | /
CCOC(=O)c1nccnc1C(=O)Nc1cccc(C(F)(F)F)c1 | . | . | . | . | . | /
CCOC(=O)Cc1csc(SCC(=O)c2c(N)n(CC(C)C)c(=O)n(C)c2=O)n1 | . | . | . | . | 78.4 | 23.7
CCN(CC)CCNC(=O)c1cc([N+](=O)[O-])c(N(C)C)cc1OC | . | . | . | . | . | /
CCOC(=O)[C@H]1[C@H]2COc3ccc(Cl)cc3[C@@H]2N2C(=O)c3cc(OC)ccc3NC(=O)[C@@]12C | / | . | . | . | . | /
CC(=O)N(\C=C/C=C/C=C1\Sc2ccccc2C1=O)c1ccccc1 | . | . | . | . | 61.8 | 62.4
CC(C)CSC1=NSC2=NC(=O)/C(=C\c3cccs3)C(=N)N12 | . | . | . | 11 | 100 | 93
SMILES | p-CIP stab down | FAS-TE inh | beta cell repl | NR3A LBD binder | MPTP block | MPTP counter | others
COc1ccc2[nH]c3c(N4CCc5ccccc5C4)ncnc3c2c1 | . | . | . | . | 81 | 70
CCOC(=O)Nc1ccc2nc(-c3cscn3)[nH]c2c1 | / | . | / | / | . | /
CC(=O)c1c(C)[nH]c(C(=O)NNC(=O)c2ccc(C)cc2)c1C | / | . | . | . | . | /
CCCCN(CCCC)Cc1cc(=O)oc2cc(OC)c(Cl)cc12 | / | . | / | / | . | /
Cc1c(CN(C)C(=O)c2sc3cc(Cl)ccc3c2Cl)cnn1C | . | . | . | . | 84 | 80
COC(=O)c1ccc(NC(=O)c2cc3sccc3n2C)cc1 | . | . | / | . | . | /
O=C(C(=O)N1CCN(c2ccccc2F)CC1)c1c[nH]c2ccccc12 | . | . | . | . | . | /
COc1ccc(Cl)cc1CC1(C)C(=O)Nc2ccc(S(=O)(=O)NC3CCCCC3)cc21 (stereo not given) | / | . | / | / | . | /
CCC(NC(=S)NCc1ccc(F)cc1)c1ccc(C(C)C)cc1 (stereo not given) | . | . | . | . | 79 | 91
O=C(/C=C/c1cccc([N+](=O)[O-])c1)n1cnc2ccccc21 | . | . | . | . | . | /
COc1ccc(-c2cccc(N3CCN(c4ccccn4)CC3)n2)cc1OC | / | . | / | / | . | /
CCc1ccc(CNC(=O)c2cc3c(C)nc4ccccc4c3o2)cc1 | . | . | . | . | . | /
CN(C)CCNC(=O)c1cccc(-c2cc(NC=O)c3ncc(-c4cccc(C(F)(F)F)c4)n3c2)c1 | / | . | / | / | . | /
CC(NC(=O)C12CC3CC(CC(C3)C1)C2)C(=O)NN=Cc1ccc([N+](=O)[O-])o1 (stereo not given) | / | . | . | . | . | /
Nc1nc2ccccc2cc1C(=O)NCc1ccc(-c2ccccc2)cc1 | / | / | / | / | 106 | 103
CNC(=S)Nc1cccc([N+](=O)[O-])c1 | . | . | . | . | . | /
CCC(C)c1ccccc1NC(=O)c1cc2cccc([N+](=O)[O-])c2[nH]1 (stereo not given) | . | . | . | . | 61.2 | 66.3
CC(C)CNc1ncnc2c1ncn2[C@H]1CN(Cc2ccc3c(c2)OCO3)C[C@@H](CO)O1 | / | . | / | / | . | /
O=c1oc2cc(O)ccc2cc1-c1nc2c(s1)CCc1ccccc1-2 | . | . | / | 565 | 89 | 84
COCC(C)N=C1NN=C(c2cc(C)n(Cc3ccccc3Cl)c2C)CS1 (stereo not given) | . | . | . | . | 78.9 | 83.2
COc1cc2ccccc2ccc1=NO | / | . | / | . | . | /
COCCN1CCC(CO)C1 (stereo not given) | / | . | / | . | . | /
Cc1c(C)c2ccc(OCC(=O)NCCc3c[nH]c4ccccc34)cc2oc1=O | / | . | / | / | . | /
Cn1cccc1C(=O)NCC(c1ccco1)N1CCCCC1 (stereo not given) | / | . | . | . | . | /
O=C1NC(c2ccc(Cl)cc2)Oc2ccccc21 (stereo not given) | . | . | . | . | . | /
O=C(Nc1cccc(Cl)c1)C1=Cc2cc(Cl)ccc2OC1 | . | . | . | 20 | 95 | 110
COc1ccc(CCN(Cc2cc3cccc(C)c3n3nnnc23)C(=O)c2ccncc2)cc1OC | . | / | . | / | / | /
